The full data set covers some 8,800 targets. This sample favours those with a hit. About 0.5% of all pairs of compound and target were hits.
Legend:
Assay in all cases: log2 fold change, soluble protein after heating vs DMSO (PISA); higher = thermal stabilisation; K562 lysate, 10 uM; active = over 0.2 and 3.5 SD of the protein, either way, in both replicates (recomputed)
[1] = compound: CN1CC[C@H](c2c(O)cc(O)c3c(=O)cc(-c4ccccc4Cl)oc23)[C@H](O)C1 [alvocidib]
In short: (§1)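 To prepare the extract, K562 pellets were dounce-homogenised in PBS pH 7.4 with 1 mM MgCl2, giving crude material at 1 mg/mL protein. This was treated with 10 μM compound for 30 min, then heated in aliquots for 3 min over 48°C-58°C before pooling and addition of NP-40 to 0.5% at 4°C. Centrifugation at 21,000xg for 90 min left soluble protein in the supernatant, which TMTpro 16plex LC-MS/MS quantified with equalised channel sums. Results are log-two fold changes in thermal stability compared with solvent controls, from duplicates.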

[2] = compound: CN1CCc2c(c3ccccc3n2Cc2ccc(C(=O)NO)cc2)C1 [Tubastatin A]
In short: as §1

[3] = compound: CNC(=O)C1=CC=CC=C1NC2=NC(=NC=C2Cl)NC3=C(C=C(C=C3)N4CCOCC4)OC
In short: as §1

[4] = compound: CNC(=O)c1ccc(Nc2ncc(C(F)(F)F)c(NCc3nccnc3N(C)S(C)(=O)=O)n2)cc1 [defactinib]
In short: as §1

[5] = compound: CNc1nc(-c2ccc3c(N)n[nH]c3c2)cc(N2C[C@@H](C(=O)NC3CCCCC3)CC[C@H]2C)n1
In short: as §1

[6] = compound: COC(=O)N[C@@H](C)CNc1nccc(-c2cn(C(C)C)nc2-c2cc(Cl)cc(NS(C)(=O)=O)c2F)n1 [encorafenib]
In short: as §1

[7] = compound: COC(=O)[C@H](CCSC)NC(=O)C1=C(C=C(C=C1)NC[C@H](CS)N)C2=CC=CC=C2
In short: as §1

[8] = compound: COc1cc(Nc2ncc3c(n2)-c2ccc(Cl)cc2C(c2c(F)cccc2OC)=NC3)ccc1C(=O)O [alisertib]
In short: as §1

[9] = compound: COc1cc2nc(-c3cc(F)ccc3O)nc(N[C@@H]3CNC[C@H]3C(C)(C)O)c2cc1OC
In short: as §1

[10] = compound: COc1cc2ncnc(Nc3ccc(F)c(Cl)c3)c2cc1OCCCN1CCOCC1 [gefitinib]
In short: as §1

Measured: log2 fold change

VPS13C (UniProt Q709C8)
inactive: [1] 0.008 | [2] 0.034 | [3] 0.002 | [4] 0.014 | [5] 0.023 | [6] 0.192 | [7] -0.131 | [8] 0.111 | [9] 0.157 | [10] 0.131

WDR91 (UniProt A4D1P6)
inactive: [1] -0.018 | [2] -0.097 | [3] 0.017 | [4] -0.003 | [5] -0.056 | [6] 0.026 | [7] 0.1 | [8] 0.013 | [9] -0.007 | [10] -0.004

VAMP2 (UniProt P63027)
inactive: [1] 0.019 | [2] 0.027 | [3] 0.035 | [4] 0.112 | [5] -0.01 | [6] 0.05 | [7] -0.057 | [8] 0.014 | [9] 0.001 | [10] 0.018

VASP (UniProt P50552)
UniProt P50552, sequence (P50552 whole entry, looked up): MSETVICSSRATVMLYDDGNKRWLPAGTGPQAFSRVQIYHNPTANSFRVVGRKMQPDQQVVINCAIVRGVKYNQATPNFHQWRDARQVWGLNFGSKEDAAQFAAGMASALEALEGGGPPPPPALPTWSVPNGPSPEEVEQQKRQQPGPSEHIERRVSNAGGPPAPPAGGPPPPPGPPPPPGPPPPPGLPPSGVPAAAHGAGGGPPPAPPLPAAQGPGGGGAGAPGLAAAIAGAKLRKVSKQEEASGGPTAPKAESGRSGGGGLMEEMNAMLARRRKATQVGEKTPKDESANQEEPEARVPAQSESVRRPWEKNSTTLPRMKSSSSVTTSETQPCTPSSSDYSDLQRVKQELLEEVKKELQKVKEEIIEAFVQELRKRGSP
inactive: [1] 0.031 | [2] 0.022 | [3] -0.017 | [4] 0.013 | [5] -0.003 | [6] -0.033 | [7] -0.007 | [8] 0.018 | [9] 0.009 | [10] 0.019

WDR20 isoform 7 (UniProt Q8TBZ3)
inactive: [1] -0.041 | [2] -0.035 | [3] 0.02 | [4] -0.049 | [5] -0.13 | [6] 0.078 | [7] -0.114 | [8] 0.175 | [9] -0.002 | [10] -0.149

YLPM1 (UniProt P49750)
inactive: [1] 0.061 | [2] -0.041 | [3] 0.01 | [4] 0.041 | [5] 0.131 | [6] 0.049 | [7] -0.09 | [8] -0.033 | [9] 0 | [10] -0.086

ZNF318 (UniProt Q5VUA4)
inactive: [1] 0.033 | [2] -0.177 | [3] 0.034 | [4] -0.055 | [5] -0.002 | [6] 0.03 | [7] 0.117 | [8] 0.03 | [9] 0.142 | [10] 0.025

YTHDC2 (UniProt Q9H6S0)
inactive: [1] 0.05 | [2] -0.084 | [3] 0.038 | [4] 0.048 | [5] -0.008 | [6] 0.04 | [7] 0.05 | [8] -0.026 | [9] -0.029 | [10] -0.004

UTP18 (UniProt Q9Y5J1)
UniProt Q9Y5J1, sequence (Q9Y5J1 whole entry, looked up): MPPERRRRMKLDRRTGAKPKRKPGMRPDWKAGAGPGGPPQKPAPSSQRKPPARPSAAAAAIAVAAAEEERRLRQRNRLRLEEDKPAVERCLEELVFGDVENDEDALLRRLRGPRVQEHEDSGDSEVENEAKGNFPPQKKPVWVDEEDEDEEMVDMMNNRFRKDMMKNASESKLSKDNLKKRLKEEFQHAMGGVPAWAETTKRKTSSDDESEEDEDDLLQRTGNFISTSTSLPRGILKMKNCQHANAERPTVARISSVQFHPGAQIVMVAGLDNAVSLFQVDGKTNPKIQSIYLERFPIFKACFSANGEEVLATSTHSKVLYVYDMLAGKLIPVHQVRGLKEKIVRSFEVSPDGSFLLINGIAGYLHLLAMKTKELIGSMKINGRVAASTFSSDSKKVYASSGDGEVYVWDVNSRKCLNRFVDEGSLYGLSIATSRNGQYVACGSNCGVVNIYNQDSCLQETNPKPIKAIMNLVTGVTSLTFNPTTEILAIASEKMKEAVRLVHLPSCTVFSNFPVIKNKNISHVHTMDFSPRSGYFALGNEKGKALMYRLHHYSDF
inactive: [1] 0.009 | [2] -0.05 | [3] 0.075 | [4] -0.086 | [5] -0.049 | [6] -0.028 | [7] 0.006 | [8] -0.032 | [9] -0.05 | [10] -0.046

VPS39 (UniProt Q96JC1)
inactive: [2] -0.06 | [3] 0.036 | [4] 0.011 | [5] 0.007 | [6] 0.043 | [7] -0.218 | [8] 0.041 | [9] 0.026 | [10] -0.041
active: [1] 0.268

YDJC (UniProt A8MPS7)
inactive: [1] -0.039 | [2] 0.052 | [3] 0.014 | [4] -0.026 | [5] 0.014 | [6] -0.025 | [7] -0.036 | [8] 0.035 | [9] 0.007 | [10] -0.02

UPF3B (UniProt Q9BZI7)
UniProt Q9BZI7, sequence (Q9BZI7 whole entry, looked up): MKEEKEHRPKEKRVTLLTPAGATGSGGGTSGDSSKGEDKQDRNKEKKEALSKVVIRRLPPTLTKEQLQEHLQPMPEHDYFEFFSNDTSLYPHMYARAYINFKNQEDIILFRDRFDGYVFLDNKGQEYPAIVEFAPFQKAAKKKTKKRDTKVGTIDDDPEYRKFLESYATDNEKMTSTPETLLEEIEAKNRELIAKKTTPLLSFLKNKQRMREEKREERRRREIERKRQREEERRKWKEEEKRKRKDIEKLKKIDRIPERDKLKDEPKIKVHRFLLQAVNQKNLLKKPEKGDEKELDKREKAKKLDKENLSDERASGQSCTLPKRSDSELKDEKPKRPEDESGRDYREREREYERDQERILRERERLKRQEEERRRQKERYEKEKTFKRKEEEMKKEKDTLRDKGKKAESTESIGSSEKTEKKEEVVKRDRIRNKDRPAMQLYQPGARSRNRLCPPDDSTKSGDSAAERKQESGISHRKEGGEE
inactive: [1] -0.105 | [2] -0.001 | [3] 0.023 | [4] -0.015 | [5] 0.011 | [6] 0.011 | [7] 0.049 | [8] 0.021 | [9] -0.021 | [10] -0.038

USP9X (UniProt Q93008)
UniProt Q93008, sequence (Q93008 whole entry, looked up): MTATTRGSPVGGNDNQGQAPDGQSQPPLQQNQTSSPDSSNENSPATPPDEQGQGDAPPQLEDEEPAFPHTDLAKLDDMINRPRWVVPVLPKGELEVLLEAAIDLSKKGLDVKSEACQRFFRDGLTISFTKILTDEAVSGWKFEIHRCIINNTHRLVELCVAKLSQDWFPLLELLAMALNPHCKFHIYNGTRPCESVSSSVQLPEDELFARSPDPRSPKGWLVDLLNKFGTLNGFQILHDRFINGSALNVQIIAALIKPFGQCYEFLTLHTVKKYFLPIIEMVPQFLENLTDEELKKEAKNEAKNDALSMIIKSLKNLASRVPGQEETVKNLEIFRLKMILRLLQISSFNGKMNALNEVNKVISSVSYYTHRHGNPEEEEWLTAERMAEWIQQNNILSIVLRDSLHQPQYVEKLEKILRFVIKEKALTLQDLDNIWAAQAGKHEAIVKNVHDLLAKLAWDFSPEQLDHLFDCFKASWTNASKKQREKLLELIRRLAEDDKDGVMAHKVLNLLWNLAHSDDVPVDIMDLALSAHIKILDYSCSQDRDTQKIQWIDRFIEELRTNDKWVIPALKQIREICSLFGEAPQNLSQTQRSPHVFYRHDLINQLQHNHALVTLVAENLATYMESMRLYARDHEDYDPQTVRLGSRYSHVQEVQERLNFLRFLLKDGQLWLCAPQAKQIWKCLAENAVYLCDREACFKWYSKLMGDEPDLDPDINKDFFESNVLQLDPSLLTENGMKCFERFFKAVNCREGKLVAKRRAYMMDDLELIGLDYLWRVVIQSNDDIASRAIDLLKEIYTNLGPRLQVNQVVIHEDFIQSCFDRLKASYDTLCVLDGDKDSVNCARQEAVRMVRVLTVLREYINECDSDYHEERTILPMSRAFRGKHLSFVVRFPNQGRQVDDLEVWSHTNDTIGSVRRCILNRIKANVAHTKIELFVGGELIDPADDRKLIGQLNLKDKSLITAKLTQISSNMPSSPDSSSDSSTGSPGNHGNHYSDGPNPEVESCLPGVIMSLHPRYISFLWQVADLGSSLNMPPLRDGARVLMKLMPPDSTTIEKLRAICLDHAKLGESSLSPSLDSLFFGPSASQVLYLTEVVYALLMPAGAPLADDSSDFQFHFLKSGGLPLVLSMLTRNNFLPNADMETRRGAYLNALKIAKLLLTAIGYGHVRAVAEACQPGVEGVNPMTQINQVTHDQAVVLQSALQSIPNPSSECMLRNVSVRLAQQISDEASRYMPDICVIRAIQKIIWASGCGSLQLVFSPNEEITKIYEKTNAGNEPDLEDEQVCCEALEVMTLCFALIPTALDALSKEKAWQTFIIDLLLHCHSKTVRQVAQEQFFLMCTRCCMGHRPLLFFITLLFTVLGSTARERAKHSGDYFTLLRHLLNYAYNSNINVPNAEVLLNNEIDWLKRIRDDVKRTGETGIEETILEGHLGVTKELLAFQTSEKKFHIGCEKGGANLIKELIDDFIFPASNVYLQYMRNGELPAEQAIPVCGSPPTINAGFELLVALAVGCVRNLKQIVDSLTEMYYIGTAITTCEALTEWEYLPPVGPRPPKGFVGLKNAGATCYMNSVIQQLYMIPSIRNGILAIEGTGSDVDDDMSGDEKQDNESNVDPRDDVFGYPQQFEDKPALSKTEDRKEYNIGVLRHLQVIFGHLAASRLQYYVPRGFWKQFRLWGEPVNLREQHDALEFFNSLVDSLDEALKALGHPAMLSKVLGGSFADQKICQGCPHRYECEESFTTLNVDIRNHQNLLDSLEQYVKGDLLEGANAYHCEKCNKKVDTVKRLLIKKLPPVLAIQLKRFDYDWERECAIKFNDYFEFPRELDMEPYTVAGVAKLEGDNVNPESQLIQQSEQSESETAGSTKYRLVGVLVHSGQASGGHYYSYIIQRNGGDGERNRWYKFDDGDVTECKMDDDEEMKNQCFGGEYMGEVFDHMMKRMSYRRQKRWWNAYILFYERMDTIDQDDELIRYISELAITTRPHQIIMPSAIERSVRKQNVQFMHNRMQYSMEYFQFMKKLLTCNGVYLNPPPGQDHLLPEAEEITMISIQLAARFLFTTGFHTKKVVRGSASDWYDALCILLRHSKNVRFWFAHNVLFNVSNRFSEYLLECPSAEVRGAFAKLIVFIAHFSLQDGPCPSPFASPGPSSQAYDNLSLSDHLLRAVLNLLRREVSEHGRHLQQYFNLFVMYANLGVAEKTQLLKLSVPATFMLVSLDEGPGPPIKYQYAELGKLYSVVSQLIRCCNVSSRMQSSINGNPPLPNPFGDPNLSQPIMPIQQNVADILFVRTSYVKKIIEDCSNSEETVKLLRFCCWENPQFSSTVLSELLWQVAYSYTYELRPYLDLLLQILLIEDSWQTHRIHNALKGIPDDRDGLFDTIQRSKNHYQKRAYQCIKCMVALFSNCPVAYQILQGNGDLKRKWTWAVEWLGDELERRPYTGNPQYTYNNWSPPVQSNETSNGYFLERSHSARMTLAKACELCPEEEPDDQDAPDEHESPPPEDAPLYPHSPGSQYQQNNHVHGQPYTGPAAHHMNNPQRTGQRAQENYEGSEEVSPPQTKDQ
inactive: [1] -0.009 | [2] -0.114 | [3] 0.016 | [4] 0.026 | [5] -0.04 | [6] 0.007 | [7] 0.023 | [8] 0.016 | [9] 0.013 | [10] 0.002

YME1L1 (UniProt Q96TA2)
active: [7] -0.301
inactive: [1] 0.018 | [2] 0.048 | [3] 0.011 | [4] 0.018 | [5] -0.061 | [6] 0.05 | [8] -0.016 | [9] 0.028 | [10] 0.042

WDHD1 (UniProt O75717)
UniProt O75717, sequence (O75717 whole entry, looked up): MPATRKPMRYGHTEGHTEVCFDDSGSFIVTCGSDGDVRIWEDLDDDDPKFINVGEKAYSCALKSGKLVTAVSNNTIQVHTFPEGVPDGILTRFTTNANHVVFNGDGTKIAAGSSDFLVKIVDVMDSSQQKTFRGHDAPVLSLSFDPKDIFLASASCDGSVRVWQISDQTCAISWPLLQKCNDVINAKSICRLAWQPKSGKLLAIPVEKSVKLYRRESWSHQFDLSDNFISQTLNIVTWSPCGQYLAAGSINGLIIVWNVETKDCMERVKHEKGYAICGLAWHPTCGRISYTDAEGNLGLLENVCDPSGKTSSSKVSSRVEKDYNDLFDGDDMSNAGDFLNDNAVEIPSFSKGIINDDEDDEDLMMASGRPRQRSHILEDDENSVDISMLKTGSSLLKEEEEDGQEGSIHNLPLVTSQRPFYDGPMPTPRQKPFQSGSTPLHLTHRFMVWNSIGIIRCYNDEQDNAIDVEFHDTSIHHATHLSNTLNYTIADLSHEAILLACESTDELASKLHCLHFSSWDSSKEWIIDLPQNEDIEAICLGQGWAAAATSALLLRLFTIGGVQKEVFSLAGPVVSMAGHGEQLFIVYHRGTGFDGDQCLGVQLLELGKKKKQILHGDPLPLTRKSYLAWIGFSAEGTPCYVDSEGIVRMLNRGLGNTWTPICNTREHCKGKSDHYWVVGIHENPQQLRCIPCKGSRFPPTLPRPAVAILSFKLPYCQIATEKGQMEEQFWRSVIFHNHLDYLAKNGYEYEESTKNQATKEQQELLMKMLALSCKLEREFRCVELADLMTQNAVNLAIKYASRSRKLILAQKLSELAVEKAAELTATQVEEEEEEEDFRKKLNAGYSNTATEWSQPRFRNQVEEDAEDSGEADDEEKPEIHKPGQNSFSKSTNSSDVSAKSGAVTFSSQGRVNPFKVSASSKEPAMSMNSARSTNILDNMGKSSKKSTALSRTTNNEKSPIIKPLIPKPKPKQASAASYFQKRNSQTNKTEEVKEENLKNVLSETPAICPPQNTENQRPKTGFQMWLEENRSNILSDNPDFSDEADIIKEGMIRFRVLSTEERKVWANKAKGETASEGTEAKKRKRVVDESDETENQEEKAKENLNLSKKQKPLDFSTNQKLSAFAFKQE
inactive: [1] 0.042 | [2] -0.073 | [3] 0.004 | [4] -0.002 | [5] -0.011 | [6] -0.019 | [7] 0.098 | [8] -0.016 | [9] -0.003 | [10] 0.015

Reference: the supplement of paper PMC10849652
